Data on 46 molecules can be found in publication PMC4336329 (PLoS ONE, 2015).

Each structure is given as a SMILES string. Hit rate of the full screen: of about 310,000 compounds, about 14,000 (4.5%) showed an effect of 50% or more. Effects have a minus sign here. For the sample, strong results were picked, then their nearest neighbours and some compounds at random.
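Further: peak tail current of the secondary pulse compared with the same well before compound.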

Sequence of human ether-à-go-go-related gene (hERG) potassium channel (Q12809 whole entry, looked up): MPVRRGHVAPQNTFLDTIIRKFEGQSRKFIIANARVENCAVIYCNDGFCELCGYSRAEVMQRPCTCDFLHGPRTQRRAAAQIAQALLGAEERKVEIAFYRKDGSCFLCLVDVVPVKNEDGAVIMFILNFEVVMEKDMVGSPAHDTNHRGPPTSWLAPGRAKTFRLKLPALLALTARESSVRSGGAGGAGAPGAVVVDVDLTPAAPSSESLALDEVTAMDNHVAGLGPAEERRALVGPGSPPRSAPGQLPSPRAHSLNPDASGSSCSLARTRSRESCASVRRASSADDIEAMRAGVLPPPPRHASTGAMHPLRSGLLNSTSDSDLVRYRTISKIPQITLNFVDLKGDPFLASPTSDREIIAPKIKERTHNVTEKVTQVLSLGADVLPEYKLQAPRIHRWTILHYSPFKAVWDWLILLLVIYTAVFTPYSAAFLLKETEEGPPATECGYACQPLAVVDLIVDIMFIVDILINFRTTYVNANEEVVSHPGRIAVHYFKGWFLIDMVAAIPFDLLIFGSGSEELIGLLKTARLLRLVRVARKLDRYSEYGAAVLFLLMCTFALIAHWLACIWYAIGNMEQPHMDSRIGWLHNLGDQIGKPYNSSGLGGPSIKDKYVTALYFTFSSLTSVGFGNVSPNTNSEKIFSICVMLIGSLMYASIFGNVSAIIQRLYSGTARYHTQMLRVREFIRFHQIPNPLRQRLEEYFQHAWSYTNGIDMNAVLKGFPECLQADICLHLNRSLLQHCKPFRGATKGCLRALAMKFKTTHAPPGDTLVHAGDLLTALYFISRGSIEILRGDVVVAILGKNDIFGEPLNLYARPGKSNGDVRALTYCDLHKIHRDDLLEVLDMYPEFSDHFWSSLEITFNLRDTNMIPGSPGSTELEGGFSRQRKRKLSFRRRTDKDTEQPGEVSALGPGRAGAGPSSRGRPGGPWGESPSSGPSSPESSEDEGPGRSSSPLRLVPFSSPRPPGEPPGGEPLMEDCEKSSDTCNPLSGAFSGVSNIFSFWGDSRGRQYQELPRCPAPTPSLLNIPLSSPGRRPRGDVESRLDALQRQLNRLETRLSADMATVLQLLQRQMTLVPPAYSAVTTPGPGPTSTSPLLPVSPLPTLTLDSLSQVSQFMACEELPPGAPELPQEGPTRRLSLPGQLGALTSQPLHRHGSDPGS

The test has as its target human ether-à-go-go-related gene (hERG) potassium channel (human, UniProt Q12809). The test is described as follows: primary screen, population patch clamp on CHO cells stably expressing hERG; higher = less effect of the substance.
For the molecule `COC(=O)COc1coc(CN2CCN(c3cccc(Cl)c3)CC2)cc1=O`, the “hERG current change (%, negative = inhibition) at 10uM” value amounted to -11.4%. As to `Cc1cc(C)nc(-n2nc(C)cc2NC(=O)C(C)C)n1`, the “hERG current change (%, negative = inhibition) at 10uM” value is 16.9%. Then `COc1ccccc1CNC(=O)CCCOc1cc(=O)n(C)c2ccccc12`, with 4.57%. In the case of `CCC(C)N(C(=O)CN1C(=O)NC2(CCc3ccccc32)C1=O)C1CCS(=O)(=O)C1` (stereo not shown), the “hERG current change (%, negative = inhibition) at 10uM” value was -3.41%. Take `CC(Sc1nnc(-c2cccs2)n1-c1ccccc1)C(=O)NCc1ccc2c(c1)OCO2` (stereo not shown): the “hERG current change (%, negative = inhibition) at 10uM” value is on record as -74.8%. In the case of `CCOC(=O)c1c(CSC(=N)N)n(-c2ccccc2)c2cc(Br)c(OC(C)=O)cc12` it was -77.9%; in that of `CC(C)(C)c1cc(NCCCn2ccnc2)n2ncc(-c3ccc(Cl)cc3)c2n1`, 12.1%; in that of `Cc1nc(C)c(-c2ccc(SCC(=O)Nc3cccc(F)c3)nn2)s1`, 8.66%. As for `Cc1ccc(CNc2ccc3c(c2)ncn3C(C)(C)C)cc1`, the “hERG current change (%, negative = inhibition) at 10uM” value was -72.5%. Then `Cc1noc(C)c1CSCC(=O)Nc1ccc(S(C)(=O)=O)cc1`, with 15.2%; and `COC1CCCN(Cc2cn(C)nc2-c2ccc(Oc3ccccc3)cc2)C1` (stereo not shown), with -40.7%; and `COc1ccc(/C=C/C(=O)NCCc2nc3ccccc3[nH]2)cc1`, with 26.4%. In the case of `Cc1noc(C)c1S(=O)(=O)NCc1ccc(CN(C)C)cc1.Cl` it was 6.09%. Then `COc1ccc(CCNC(=O)C2CCCN2C(=O)Nc2ccc(F)cc2)cc1OC` (stereo not shown), with 16.5%; and `COc1ccccc1N(CC(=O)NCCSCc1ccco1)S(=O)(=O)c1ccccc1`, with -26.6%; and `CCN(CC)S(=O)(=O)c1cccc(-c2nnc(SCC(=O)c3ccc(Cl)s3)n2C)c1`, with -52.7%.

As for `O=C(CN1CCN(CC(=O)Nc2ccc(F)cc2)CC1)NCC1(N2CCOCC2)CCCCC1`, the “hERG current change (%, negative = inhibition) at 10uM” value is -73.4%. For the molecule `COc1ccc(NC(=O)CSc2nnc3ccc(-c4ccncc4)nn23)cc1`, the “hERG current change (%, negative = inhibition) at 10uM” value is on record as -30.9%.

As for `C#CCN(C(=O)c1ccc(OC)c(OC2CCN(C(C)C)CC2)c1)C1CCCCC1`, the “hERG current change (%, negative = inhibition) at 10uM” value is listed as -46.4%. Then `CCc1ccc(OCC(O)CN2CCN(c3ccc(OC)cc3)CC2)cc1.Cl` (stereo not shown), with -49.3%; and `Cc1ccc(C)c2[nH]c(=O)c(CN(Cc3ccco3)S(=O)(=O)c3ccc4c(c3)OCCO4)cc12`, with 9.44%. In the case of `CC(=O)Nc1nonc1-c1nc2ccccc2n1Cc1ccccc1` it was 13.2%; in that of `CC(C)(Oc1ccc(Cl)cc1)C(=O)NCCCn1ccnc1`, -21.2%; in that of `Br.COc1cccc(C(=O)CN2C3=NCCCN3c3ccccc32)c1`, -68.1%. Then `O=C(CN1CCNCC1)Nc1ccccc1Cl`, with -2.06%; and `COc1ccc(Cl)cc1NC(=O)C(C)Sc1nnc(C2CC2)n1C1CC1` (stereo not shown), with -69.5%.

On to `O=C1NCCN(Cc2ccoc2)C1CC(=O)N(Cc1ccccc1)CC1CCC1` (stereo not shown), for which the “hERG current change (%, negative = inhibition) at 10uM” value is 8.87%.

As to `CN(C(=O)/C=C/c1ccccc1)C1CCS(=O)(=O)C1` (stereo not shown), the “hERG current change (%, negative = inhibition) at 10uM” value is on record as -0.518%. In the case of `C/C(=N/NC(=O)c1ccco1)c1cccc(NC(=O)c2ccc(C)o2)c1` it was -45.4%; in that of `CC(=O)c1cc2c(cc1N(C(=O)Cn1nnc3ccccc31)C(C(=O)NCCC(C)C)c1cccnc1)OCO2` (stereo not shown), 8.92%; in that of `CN1CCSc2ccc(C(=O)NCc3ccccc3)cc21`, -9.52%. In the case of `CCOCCCn1c(=N)c(S(=O)(=O)c2ccccc2)cc2c(=O)n3cc(C)ccc3nc21` it was -19.1%; in that of `COc1ccc(CCN(C)C(=O)c2cc(-c3ccccc3)nc3ccc(C)cc23)cc1OC`, -52.1%; in that of `O=C(Nc1ccc(N2CCOCC2)c(Cl)c1)c1cccc(F)c1`, -21.2%. Then `C=CCn1c(SCC(=O)Nc2sccc2C(N)=O)nc2sc(CC)cc2c1=O`, with -1.95%; and `O=C(c1cccs1)N1CCN(c2nnc(-c3ccccc3)c3ccccc23)CC1`, with -76.5%.

For the molecule `Cc1cccc(NC(=O)c2ccc(S(=O)(=O)N3CCOCC3)cc2)n1`, the “hERG current change (%, negative = inhibition) at 10uM” value was 19.5%. In the case of `N#Cc1cc(Cl)c(NCC2CCCO2)cc1C#N` (stereo not shown) it was 7.45%; in that of `O=C(CN1CCCC1)Nc1cc(C(F)(F)F)ccc1Cl`, 2.22%.

Consider `O=C(NC1CC1)C1CCN(c2ncnc3c2sc2cccc(F)c23)CC1`, for which the “hERG current change (%, negative = inhibition) at 10uM” value is -52%.

Take `O=C(CCC1COc2ccccc2O1)N1CCCC1` (stereo not shown): the “hERG current change (%, negative = inhibition) at 10uM” value is on record as -3.13%.

`CCc1nc(NCc2ccccc2)c(C#N)c2c1CCCC2`: the “hERG current change (%, negative = inhibition) at 10uM” value is reported as 23.3%. In the case of `COCCCN(C(=O)c1ccccc1F)c1nc(-c2ccc(OC)cc2)cs1` it was 8.7%; in that of `CN1CCN(CC(C)(C)NS(=O)(=O)c2ccc(Cl)cc2)CC1`, -20.4%. Then `COc1ccc(/C=C/C(=O)NCCc2ccc(S(N)(=O)=O)cc2)cc1`, with 3.55%; and `O=C(Cc1cccc2ccccc12)NNC(=O)c1cccs1`, with 15.7%.
